# VDR inhibitor = Inhibitors of the vitamin D receptor (VDR): qHTS; Vitamin D3 receptor (Homo sapiens), P11473; VDR-SRC2-3 peptide fluorescence polarization, 2 h; Potency, µM, inactives show max response, negative = inhibition, most hits filed as inhibitors; AID 504847, 2011; 400,000 tested, 0.93% active
#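 Reagent solutions, kept cold and dark, are dispensed first; compounds are then pinned in at 23 nl, plates briefly spun, and incubated 2 h at ambient temperature. Inhibition of VDR–SRC2-3 peptide binding is read by fluorescence polarization.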
# TDP1 inh = qHTS Assay for Inhibitors of Tyrosyl-DNA Phosphodiesterase (TDP1); 350,000 tested, 0.28% active; Potency, µM (doses to about 130 µM), for the others: at the top dose activity change, negative = inhibition, usual class: inhibitors; recombinant TDP1, AlphaScreen DNA substrate cleavage; AID 485290, 2010; note: nearly all actives have a fitted effect of over 40% in size
#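 Recombinant E. coli-expressed Tdp1 (1 nM) preincubated with compound 15 min at RT, then 5'-biotin/3'-phosphotyrosine-FITC DNA substrate (15 nM) added for 5 min. AlphaScreen beads (10 ug/ml) added, 10 min RT; tyrosine-FITC cleavage read as signal loss.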
# DT40 TDP1 CPT = qHTS for Inhibitors of human tyrosyl-DNA phosphodiesterase 1 (TDP1): qHTS in cells in presence of CPT. 420,000 tested, 12% active. Potency, µM (doses to about 46.2 µM), for the others: at the highest dose activity change, negative = growth inhibition, actives largely listed as inhibitors. chicken DT40 Tdp1-/-;hTDP1 cells + 20 nM CPT, ATP luminescence, 48 h; note: nearly all actives have a fitted effect of over 55% in size
#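 Cell growth measured by CellTiter-Glo luminescence after a minimum 48 h, 37 C compound exposure with 20 nM CPT in Tdp1-knockout DT40 cells stably expressing hTDP1, seeded 400/well; qHTS titration format.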
# TDP1 cell noCPT = qHTS for Inhibitors of human tyrosyl-DNA phosphodiesterase 1 (TDP1): qHTS in cells in absence of CPT; 420,000 tested, 15% active; DT40 Tdp1-/- hTDP1 cells, no CPT, ATP luminescence, 48 h; Potency, µM (titrated, usually from 46.2 µM), for inactives: top-dose activity change, negative = growth inhibition, actives largely listed as inhibitors; AID 686978, 2013; note: nearly all actives have a fitted effect of over 55% in size
#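 Luminescent ATP content (CellTiter-Glo) served as the growth readout. Knockout chicken DT40 cells expressing human TDP1 were exposed to compounds without camptothecin for a minimum 48 hr at 37 °C.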
# PLK1 PBD inh = qHTS for Inhibitors of PLK1-PDB (polo-like kinase 1 - polo-box domain): Primary Screen. Serine/threonine-protein kinase PLK1 (Homo sapiens), P53350. Potency, µM, inactives show max response, negative = inhibition, most hits filed as inhibitors. Plk1 PBD binding of FITC phosphopeptide, fluorescence polarization. 360,000 tested, 2.8% active. AID 720504, 2013; note: series mostly up to about 57 µM; nearly all actives have a fitted effect of over 65% in size
# GCN5L2 inh = qHTS Assay for Inhibitors of GCN5L2; Histone acetyltransferase KAT2A (Homo sapiens), Q92830; GCN5L2 HAT assay, ThioGlo1 CoA-SH fluorescence; Potency, µM (series often up to 58.9 µM), for the others: top-dose activity change, negative = inhibition, actives largely listed as inhibitors; 390,000 tested, 0.21% active
# Target sequence (Q92830 whole entry, looked up): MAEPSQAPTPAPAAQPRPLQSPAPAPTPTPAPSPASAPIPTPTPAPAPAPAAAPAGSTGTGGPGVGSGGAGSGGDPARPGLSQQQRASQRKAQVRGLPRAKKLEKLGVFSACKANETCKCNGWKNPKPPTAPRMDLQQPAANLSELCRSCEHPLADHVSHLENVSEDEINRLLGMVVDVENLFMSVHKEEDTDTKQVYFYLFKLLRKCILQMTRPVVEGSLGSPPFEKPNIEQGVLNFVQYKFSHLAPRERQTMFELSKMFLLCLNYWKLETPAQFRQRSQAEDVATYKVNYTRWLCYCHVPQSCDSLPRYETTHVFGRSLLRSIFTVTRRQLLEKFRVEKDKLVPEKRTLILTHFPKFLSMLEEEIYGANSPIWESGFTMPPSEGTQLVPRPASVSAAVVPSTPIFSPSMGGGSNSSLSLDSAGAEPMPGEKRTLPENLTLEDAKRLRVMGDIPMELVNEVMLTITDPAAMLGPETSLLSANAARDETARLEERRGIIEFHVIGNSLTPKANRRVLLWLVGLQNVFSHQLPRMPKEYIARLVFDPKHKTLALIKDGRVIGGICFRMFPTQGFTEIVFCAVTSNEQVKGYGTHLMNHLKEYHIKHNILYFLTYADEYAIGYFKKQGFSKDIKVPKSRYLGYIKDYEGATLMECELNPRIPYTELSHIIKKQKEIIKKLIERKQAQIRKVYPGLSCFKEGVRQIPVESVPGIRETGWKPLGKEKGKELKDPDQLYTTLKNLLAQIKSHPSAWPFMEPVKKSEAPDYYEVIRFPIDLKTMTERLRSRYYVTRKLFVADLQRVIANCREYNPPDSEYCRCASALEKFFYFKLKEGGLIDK
#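 Titration-based screen in which CoA formation is detected via maleimide probe ThioGlo1 (50uM) turning fluorescent on thiol reaction; substrates H3(1-25) 75uM and acetyl-CoA 70uM, GCN5L2 20nM, 20 min incubation at room temperature.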
# Numbers without * were called inactive; u = inconclusive; x = not tested or not shown; [ ] = dose if it differs, or a comment. Most compounds without a hit are left out; they make up all but 18% or so of the library. Calls come from the whole dose curve; as a rule, active = well fitted curve in the direction sought with a large enough effect; inconclusive = small, poorly fitted or top-dose-only effect, or another doubt; inactive = no such curve, though single readings can be large; an effect the other way counts as inactive or inconclusive. % is set by controls: 0 for no effect and ±100 for the full control effect; potency is the fitted concentration of half-maximal effect.
SMILES,VDR inhibitor,TDP1 inh,DT40 TDP1 CPT,TDP1 cell noCPT,PLK1 PBD inh,GCN5L2 inh
Fc1ccccc1COc1ccc(/C=N/NC(=S)NCc2ccccc2)cc1,-5%,5%,12µM*,13µM*,2%,-5%
O=C(Oc1cc2oc(=O)c3c(c2cc1Cl)CCCC3)c1ccco1,-1%,0%,-15%,-17%,-29%,-5%
CCSc1nnc(CNC(=O)C23CC4CC(CC(C4)C2)C3)n1C1CCCCC1,-12%,2%,23µM*,26µM*,-7%,-3%
CC1=C(C(=O)Nc2ccccc2)C(c2cc(Br)ccc2F)n2ncc(C(=O)Nc3ccccc3)c2N1 (stereo unspecified),13%,5%,u,u,x,0%
COc1cccc(Cn2cc(C(=O)c3ccc(Cl)cc3)c(=O)c3ccccc32)c1,4%,9%,u,u,x,-3%
CS(=O)(=O)/C(C#N)=C/c1cccn1S(=O)(=O)c1cccc2ccccc12,x,x,16µM*,16µM*,-1%,x
COc1ccccc1NC(=O)NCCCCc1ccccc1,33%,2%,-21%,-2%,-4%,-5%
CCOc1ccc(OCC(=O)OCC(=O)N2CCN(S(=O)(=O)c3ccc(C)cc3C)CC2)cc1,-6%,x,-11%,13%,-10%,x
CCN1C(=O)C(=O)N(CC(=O)c2cc(C)n(C3CC3)c2C)C1=O,-18%,5%,-7%,-20%,-7%,-3%
CC(=O)Nc1ccc(S(=O)(=O)N2CCCC(C(=O)O)C2)cc1 (stereo unspecified),-1%,2%,24%,0%,3%,-9%
NC(=O)C1CCN(c2cc(Cl)nc(N)n2)CC1,79µM*,-2%,u,u,8.4µM*,-6%
CCn1c(/C=C/c2ccccc2)nc2ccccc21,-1%,-4%,u,26µM*,-2%,9%
COc1ccc2c(c1)-c1nc(-n3ncc(C(=O)N(C)CC4CCCN(C)C4)c3C3CC3)ncc1CC2 (stereo unspecified),x,x,16%,-12%,x,x
CCN(CC(=O)Nc1ccc(NC(C)=O)cc1)C(=O)/C=C/c1cn(-c2ccccc2)nc1-c1ccc(C)cc1,-3%,4%,u,21µM*,-1%,-20%
COc1ccc(Cc2nnc(NC(=O)CS(=O)(=O)c3ccccc3)s2)cc1OC,-7%,1%,-4%,0%,2%,-3%
CC1CCCN(c2ncnc3c2nc2n3CCCCC2)C1 (stereo unspecified),1%,7%,-24%,u,x,-7%
Cn1nnc2cc(NC(=O)Nc3ccccc3F)ccc21,x,x,u,16µM*,-21%,x
N#Cc1cccc(-c2cc(NCc3cccnc3)ncn2)c1,1%,x,-4%,-15%,x,-6%
CCOC(=O)CCN1C(=O)[C@H]2[C@H]3[C@H](O)[C@H](O)C/C(=N/OC[C@@H](O)COCc4ccco4)[C@H]3CC[C@@H]2C1=O,x,3%[21 µM],x,x,x,x
CC(=O)C1=C(c2ccc(Cl)c(Cl)c2)N(C(C)=O)n2c(nnc2-c2ccccc2)S1,-4%,5%,u,u,x,-11%
COC(=O)[C@@]12C[C@@H](CC(=O)NCc3ccc(OC)c(OC)c3)C(=O)N(Cc3ccc4c(c3)OCO4)C1=CCC(C)(C)C2,x,x,15µM*,26µM*,4%,x
COc1ccc(OC)c(NC(=O)Nc2c(O)ccc3ccccc23)c1,-11%,x,15µM*,u,-9%,x
O=C(c1ccc(OC2CCN(CCc3ccccc3)CC2)cc1)N1CCCC1,11%,1%,-10%,-10%,-2%,-15%
Cc1ccc2c(c1)c1c(c(=O)n(-c3cccc(Cl)c3)c(=O)n1CC(=O)c1ccc(Cl)cc1)n2C,10%,0%,1%,-1%,x,-4%
COc1ccccc1N=NNc1ccc(S(=O)(=O)NC(C)=O)cc1,x,x,u,u,-5%,x
SMILES,VDR inhibitor,TDP1 inh,DT40 TDP1 CPT,TDP1 cell noCPT,PLK1 PBD inh,GCN5L2 inh
CCC(C)NC(=O)C1CCC(CNS(=O)(=O)c2ccc(Cl)cc2)CC1 (stereo unspecified),18%,5%,-27%,-4%,x,-7%
Cc1ccccc1CN1CCN(CC(=O)NCc2ccccc2Cl)C1=O,5%,8%,1%,-21%,x,3%
CCCCNc1nc(CC(C)=O)ns1,5%,2%,-15%,-3%,-13%,-18%[0.501 µM]
COc1ccc(-c2cc3nc4c(c(N5CCC6(CC5)OCCO6)n3n2)CCC4)cc1,-3%,5%,13µM*,26µM*,-3%,-2%
Cc1ccc(O)c(N=CC2=C(O)c3ccccc3C2=O)c1,-19%,10%,u,23µM*,u,-4%
COc1ccc2[nH]c3c(c2c1)CCN1C(=O)C(CC(=O)NCCC2=CCCCC2)C[C@H](C(=O)N2CCCCC2)[C@@]31C (stereo partly specified),8%,8%[56.1 µM],23µM*,18µM*,-5%,-9%
Cc1cccc(OCC(=O)Nc2cccc(-c3nnc(-c4ccccc4)o3)c2)c1C,-1%,-2%,-21%,u,-5%,2%
COc1ccc(C2=C(C)C(=NCCCN3CCN(c4cc(Cl)ccc4C)CC3)NS2(=O)=O)cc1,18%,9%,6.5µM*,8.2µM*,x,-9%
Cc1ccc(-c2csc3ncnc(Sc4nnnn4-c4ccccc4)c23)cc1,x,x,7.1µM*,5.6µM*,x,x
COc1ccc(CN2C[C@@H](CO)O[C@@H](n3cnc4c(N5CCOCC5)ncnc43)C2)cc1,x,x,-28%,10%,1%,x
CCCN(CCC)C(=O)CSc1nc2n[nH]c(C)c2c(=N)n1-c1ccc(OC)cc1,10%,2%,13µM*,10µM*,-9%,-12%
Cc1cc(C(=O)OCC(=O)NC(C)C)c2ccccc2n1,u,2%,u,u,12µM*,4%
CCc1ccc(-c2nn(-c3ccc(OC)cc3)c3c2cnc2ccc(OC)cc23)cc1,4%,2%,u,6.5µM*,x,0%
COc1cc(C(=O)OCC(=O)c2cc(C)n(CC3CCCO3)c2C)ccc1OCC(=O)N1CCOCC1 (stereo unspecified),-9%,x,u,u,-6%,x
